# Results filed as inconclusive are left out. Where a call stands in place of a potency, no number is given. Activity calls are given as the source filed them. Unless noted, the call rests on the fitted dose curve; in most records, active means well fitted curve in the direction sought with a large enough effect; inconclusive means small, poorly fitted or top-dose-only effect, or another doubt; inactive means no such curve, though single readings can be large; an effect the other way counts as inactive or inconclusive.
# Experiments:
# [1] = target: DNA repair nuclease/redox regulator APEX1 (Homo sapiens) (UniProt P27695); assay: qHTS Validation Assay for Inhibitors of the Human Apurinic/apyrimidinic Endonuclease 1 (APE1) (AID 1705;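 further: TAMRA fluorescence gain over two minutes as APE1 cuts a quenched THF abasic duplex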)
# Sequence of DNA repair nuclease/redox regulator APEX1 (Homo sapiens) (P27695 whole entry, looked up): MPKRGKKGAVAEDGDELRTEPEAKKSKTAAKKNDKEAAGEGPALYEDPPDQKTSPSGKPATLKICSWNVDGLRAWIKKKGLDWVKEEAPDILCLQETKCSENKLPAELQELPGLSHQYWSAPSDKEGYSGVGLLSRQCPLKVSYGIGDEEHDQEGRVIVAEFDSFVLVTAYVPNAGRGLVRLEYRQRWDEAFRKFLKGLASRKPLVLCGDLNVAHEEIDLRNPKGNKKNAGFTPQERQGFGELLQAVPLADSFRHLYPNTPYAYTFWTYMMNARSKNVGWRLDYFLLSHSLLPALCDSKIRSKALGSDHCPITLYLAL
# Outline: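 qHTS, 1536-well. APE1 + cpd 15 min RT → 50 nM TAMRA/BHQ-2 THF-abasic dsDNA substrate → kinetic fluorescence, 3 reads/60 s; delta(read3−read1) = reaction progress. No-enzyme buffer = negative control.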
# [2] = Counterscreen for APE1 Inhibitors: Fluorescent Dye Displacement Validation Assay (AID 1707)
# Outline: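 Loss of Thiazole Orange fluorescence marks promiscuous DNA binders. The dye (250 nM) is mixed with 50 nM abasic-site dsDNA in pH7.5 Tris buffer containing MgCl2, then compounds are added and emission is read once.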
# [3] = qHTS for differential inhibitors of proliferation of Plasmodium falciparum line 7G8 (AID 1815);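 further: potency means the concentration at half of the fitted maximal effect; parasite growth measured after three days of incubation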
# [4] = qHTS for differential inhibitors of proliferation of Plasmodium falciparum line Dd2 (AID 1882); conditions: Potency: Plasmodium falciparum Dd2 proliferation inhibition; further: nearly all actives have a fitted effect of over 65% in size
# Outline: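 SYBR Green DNA fluorescence (ex 485, em 535 nm) after overnight lysis quantifies parasite growth; compound exposure lasted 72 h at 37 C on infected red cells at 2.5% hematocrit, 0.3% parasitemia (final). Artemisinin 0.29 uM and vehicle wells define normalization.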
# [5] = qHTS for differential inhibitors of proliferation of Plasmodium falciparum line W2 (AID 1883); conditions: Potency: Plasmodium falciparum W2 proliferation inhibition;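 further: potency means the concentration at half of the fitted maximal effect; parasites grown with compound for 72 h before lysis and staining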
# [6] = target: ATP-dependent DNA helicase Q1 (Homo sapiens) (UniProt P46063); assay: qHTS Validation Assay for Inhibitors of RecQ-Like Dna Helicase 1 (RECQ1) (AID 2353)
# Sequence of ATP-dependent DNA helicase Q1 (Homo sapiens) (P46063 whole entry, looked up): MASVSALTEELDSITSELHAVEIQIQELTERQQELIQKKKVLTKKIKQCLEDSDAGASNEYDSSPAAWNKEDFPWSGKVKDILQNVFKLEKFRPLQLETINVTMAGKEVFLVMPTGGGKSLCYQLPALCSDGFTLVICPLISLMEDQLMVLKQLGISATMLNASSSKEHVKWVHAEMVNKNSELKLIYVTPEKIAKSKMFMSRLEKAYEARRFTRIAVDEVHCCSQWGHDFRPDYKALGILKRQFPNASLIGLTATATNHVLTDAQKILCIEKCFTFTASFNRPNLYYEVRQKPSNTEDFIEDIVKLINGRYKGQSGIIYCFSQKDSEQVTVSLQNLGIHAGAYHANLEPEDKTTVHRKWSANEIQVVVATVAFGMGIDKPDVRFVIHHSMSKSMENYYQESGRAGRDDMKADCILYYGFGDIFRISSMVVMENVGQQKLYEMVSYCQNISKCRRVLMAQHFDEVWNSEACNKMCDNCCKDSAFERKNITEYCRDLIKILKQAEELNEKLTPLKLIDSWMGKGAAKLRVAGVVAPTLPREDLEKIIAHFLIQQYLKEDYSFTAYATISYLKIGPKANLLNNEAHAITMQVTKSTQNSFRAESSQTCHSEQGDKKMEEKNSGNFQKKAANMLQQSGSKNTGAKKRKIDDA
# Outline: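 RECQ1T1 50 nM; forked duplex (20 bp + 30-nt ss tails) 200 nM, ATP 2 mM final; pH 8.0, 2 mM MgCl2, 2.5 ug/ml poly(dI-dC); 15 min compound preincubation; discontinuous kinetic read over 2 h at RT.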
# [7] = Quantitative high throughput screen for delayed death inhibitors of the malarial parasite plastid, 48 hour incubation (AID 488752); further: nearly all actives have a fitted effect of over 65% in size
# Outline: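 One-generation (48 h) growth assay: a decrease in luciferase signal from an integrated reporter in P. falciparum-infected red cells (0.1% parasitemia, 2% hematocrit) after compound exposure at 37 C indicates parasite inhibition.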
# [8] = target: M-phase phosphoprotein 8 (Homo sapiens) (UniProt Q99549); assay: qHTS Validation Assay for Inhibitors for MPP8 Chromodomain Interactions with Methylated Histone Tails (AID 488949);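 further: 50 nM MPP8 with 50 nM peptide preformed then compounds added for 30 min; AlphaScreen signal from MPP8 chromodomain bound to biotinylated H3K9me3 peptide; top concentration of the series differs between compounds; nearly all actives have a fitted effect of over 55% in size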
# Sequence of M-phase phosphoprotein 8 (Homo sapiens) (Q99549 whole entry, looked up): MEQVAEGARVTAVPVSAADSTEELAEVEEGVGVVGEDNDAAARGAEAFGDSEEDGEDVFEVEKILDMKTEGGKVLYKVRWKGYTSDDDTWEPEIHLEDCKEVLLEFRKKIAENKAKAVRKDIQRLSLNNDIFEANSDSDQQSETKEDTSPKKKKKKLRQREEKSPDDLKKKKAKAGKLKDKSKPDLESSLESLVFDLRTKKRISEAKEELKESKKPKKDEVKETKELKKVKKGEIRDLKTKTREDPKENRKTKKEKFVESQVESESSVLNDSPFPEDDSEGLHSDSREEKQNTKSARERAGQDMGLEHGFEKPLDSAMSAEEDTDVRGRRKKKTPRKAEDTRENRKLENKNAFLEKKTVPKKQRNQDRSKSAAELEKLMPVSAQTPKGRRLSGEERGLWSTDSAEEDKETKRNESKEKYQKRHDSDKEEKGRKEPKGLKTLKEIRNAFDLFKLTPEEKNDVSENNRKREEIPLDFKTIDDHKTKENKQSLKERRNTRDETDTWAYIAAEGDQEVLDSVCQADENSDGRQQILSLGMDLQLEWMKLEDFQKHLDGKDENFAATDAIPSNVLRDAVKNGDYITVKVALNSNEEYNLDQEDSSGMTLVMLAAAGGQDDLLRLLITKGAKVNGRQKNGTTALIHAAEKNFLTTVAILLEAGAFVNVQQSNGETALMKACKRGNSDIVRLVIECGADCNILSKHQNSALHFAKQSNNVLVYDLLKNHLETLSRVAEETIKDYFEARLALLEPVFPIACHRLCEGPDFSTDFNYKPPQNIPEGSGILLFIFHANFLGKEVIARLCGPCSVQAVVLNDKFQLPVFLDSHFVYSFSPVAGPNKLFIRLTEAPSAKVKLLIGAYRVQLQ
# Outline: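 50 nM MPP8 + 50 nM b-H3K9me3 peptide, PBS pH 7.4/0.01% Tween-20, 30 min RT; + cpd 30 min RT; + AlphaScreen donor/Ni-chelate acceptor beads 10 ug/mL final, 30 min dark; luminescence read.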
# [9] = target: Transient receptor potential cation channel subfamily V member 1 (Homo sapiens) (UniProt Q8NER1); assay: HTS Assay for Compounds that Act as Enhancers of the Vanilloid Receptor 1 (AID 488979)
# Outline: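 TRPV1-expressing cells loaded with Fluo-8 calcium dye; compounds added and calcium influx read kinetically for 3 min (agonist phase), then capsaicin at EC20 added and read 2 min more for enhancement. Fluorescence ex 480/em 520 nm.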
# [10] = target: Thyrotropin receptor (Homo sapiens) (UniProt P16473); assay: qHTS Assay for Antagonists of the Thyroid Stimulating Hormone Receptor (AID 488980)
# Sequence of Thyrotropin receptor (Homo sapiens) (P16473 whole entry, looked up): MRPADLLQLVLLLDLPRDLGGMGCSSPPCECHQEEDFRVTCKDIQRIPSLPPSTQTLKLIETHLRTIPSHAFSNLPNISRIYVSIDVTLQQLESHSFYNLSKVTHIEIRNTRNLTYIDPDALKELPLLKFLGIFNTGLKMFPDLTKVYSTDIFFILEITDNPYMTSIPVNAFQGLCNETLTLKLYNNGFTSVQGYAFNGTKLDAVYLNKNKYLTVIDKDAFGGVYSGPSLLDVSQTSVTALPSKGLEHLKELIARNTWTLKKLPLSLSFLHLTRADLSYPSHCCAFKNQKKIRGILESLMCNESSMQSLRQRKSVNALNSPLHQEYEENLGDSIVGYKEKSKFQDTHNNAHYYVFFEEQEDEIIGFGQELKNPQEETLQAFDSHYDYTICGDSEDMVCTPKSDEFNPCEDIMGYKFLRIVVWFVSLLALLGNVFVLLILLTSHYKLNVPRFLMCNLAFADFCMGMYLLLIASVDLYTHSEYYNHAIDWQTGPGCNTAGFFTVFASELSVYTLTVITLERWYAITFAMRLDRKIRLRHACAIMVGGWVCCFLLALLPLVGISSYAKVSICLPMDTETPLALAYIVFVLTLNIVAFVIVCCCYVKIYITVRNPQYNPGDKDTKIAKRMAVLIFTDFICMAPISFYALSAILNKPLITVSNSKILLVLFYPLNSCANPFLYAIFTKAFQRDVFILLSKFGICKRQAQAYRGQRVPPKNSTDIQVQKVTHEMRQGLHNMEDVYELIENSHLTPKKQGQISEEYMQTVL
# Outline: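 Readout is cAMP by HTRF competition between cellular cAMP and cAMP-d2 for a cryptate-labelled antibody. Antagonism was assessed in TSHR-transfected HEK293 cells stimulated with 4 nM TSH (EC80, final) in the presence of RO 20-1724.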
# [11] = target: Thyrotropin-releasing hormone receptor (Homo sapiens) (UniProt P34981); assay: qHTS for Small Molecule Agonists and Allosteric Enhancers of Human TRH Receptor: Validation Screen for Agonists (AID 493127;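 active means calcium activation more than 3 SD above the typical response in the agonist read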;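 further: intracellular calcium rise by fluo-8 fluorescence before TRH EC20 addition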); conditions: TRH receptor agonist cell assay; at 2 µM; stronger effect = higher value
# Sequence of Thyrotropin-releasing hormone receptor (Homo sapiens) (P34981 whole entry, looked up): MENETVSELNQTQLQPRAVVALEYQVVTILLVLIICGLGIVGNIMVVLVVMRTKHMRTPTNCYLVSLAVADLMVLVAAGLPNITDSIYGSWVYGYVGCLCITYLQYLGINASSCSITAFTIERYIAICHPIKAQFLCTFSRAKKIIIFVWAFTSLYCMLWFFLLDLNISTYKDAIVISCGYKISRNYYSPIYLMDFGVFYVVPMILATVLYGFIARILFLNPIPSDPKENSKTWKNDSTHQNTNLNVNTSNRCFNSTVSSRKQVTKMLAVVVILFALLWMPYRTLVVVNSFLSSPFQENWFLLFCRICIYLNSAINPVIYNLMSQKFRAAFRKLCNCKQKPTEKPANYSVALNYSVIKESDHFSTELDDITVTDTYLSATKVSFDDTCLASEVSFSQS
# Outline: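 Compound-evoked intracellular calcium release in fluo-8-loaded TRHR cells, read kinetically on FDSS (Ex 480/Em 530, 1 s/cycle) after 23 nL pintool transfer. Agonist phase preceded 10 nM TRH EC20 addition.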
# [12] = target: Galactokinase (Homo sapiens) (UniProt P51570); assay: qHTS Validation Assay for Inhibitors of Human Galactokinase (GALK) (AID 493189)
# Sequence of Galactokinase (Homo sapiens) (P51570 whole entry, looked up): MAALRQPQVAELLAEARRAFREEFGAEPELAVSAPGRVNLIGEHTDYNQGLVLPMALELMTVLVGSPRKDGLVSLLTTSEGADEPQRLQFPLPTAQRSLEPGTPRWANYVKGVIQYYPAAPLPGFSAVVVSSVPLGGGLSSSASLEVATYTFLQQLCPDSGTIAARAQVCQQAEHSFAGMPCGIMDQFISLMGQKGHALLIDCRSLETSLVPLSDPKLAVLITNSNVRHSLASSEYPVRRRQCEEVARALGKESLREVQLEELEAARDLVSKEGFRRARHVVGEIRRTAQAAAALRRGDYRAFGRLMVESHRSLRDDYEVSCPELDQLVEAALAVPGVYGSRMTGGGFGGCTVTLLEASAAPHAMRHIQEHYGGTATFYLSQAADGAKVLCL
# Outline: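 5 nM GALK / 100 uM galactose / 35 uM ATP, 20 mM HEPES pH8.0, 5 mM MgCl2, 60 mM NaCl, 1 mM DTT, 0.01% BSA (final). RT 1 h; Kinase-Glo Plus luminescence.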
# [13] = target: Catechol O-methyltransferase (Homo sapiens) (UniProt P21964); assay: Confirmatory Screen for Target Class Profiling of Small Molecule Inhibitors of Methyltransferases (AID 1745852; calls by dose curve); conditions: MTase-Glo luminescence, SAH detection, recombinant enzyme; measured here: COMT max response; stronger effect = lower value
# Sequence of Catechol O-methyltransferase (Homo sapiens) (P21964 whole entry, looked up): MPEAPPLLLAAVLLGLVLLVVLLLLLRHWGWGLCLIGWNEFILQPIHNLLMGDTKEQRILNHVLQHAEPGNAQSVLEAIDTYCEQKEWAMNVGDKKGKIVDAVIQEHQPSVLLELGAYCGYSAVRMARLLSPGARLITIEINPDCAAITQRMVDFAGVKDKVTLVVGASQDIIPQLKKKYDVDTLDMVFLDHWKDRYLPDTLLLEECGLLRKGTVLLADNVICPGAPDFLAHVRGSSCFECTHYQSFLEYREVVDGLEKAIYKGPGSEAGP
# [14] = target: Guanidinoacetate N-methyltransferase (Homo sapiens) (UniProt Q14353); assay: as above; conditions: activity change, negative = inhibition: at 57.3 µM (top of the series) unless noted
# [15] = target: Nicotinamide N-methyltransferase (Homo sapiens) (UniProt P40261); assay: as above; conditions: MTase-Glo luminescence, SAH detection, recombinant enzyme; measured here: NNMT max response; stronger effect = lower value
# Sequence of Nicotinamide N-methyltransferase (Homo sapiens) (P40261 whole entry, looked up): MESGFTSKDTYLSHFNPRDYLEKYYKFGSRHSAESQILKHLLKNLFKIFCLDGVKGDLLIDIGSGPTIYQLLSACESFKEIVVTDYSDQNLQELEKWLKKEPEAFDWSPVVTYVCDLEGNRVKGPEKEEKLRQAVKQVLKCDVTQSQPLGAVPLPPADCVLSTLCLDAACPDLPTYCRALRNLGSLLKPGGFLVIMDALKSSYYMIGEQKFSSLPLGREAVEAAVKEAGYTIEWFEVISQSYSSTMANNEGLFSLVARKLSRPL
# [16] = target: Phenylethanolamine N-methyltransferase (Homo sapiens) (UniProt P11086); assay: as above; conditions: MTase-Glo luminescence, SAH detection, recombinant enzyme; measured here: PNMT max response; stronger effect = lower value
# Sequence of Phenylethanolamine N-methyltransferase (Homo sapiens) (P11086 whole entry, looked up): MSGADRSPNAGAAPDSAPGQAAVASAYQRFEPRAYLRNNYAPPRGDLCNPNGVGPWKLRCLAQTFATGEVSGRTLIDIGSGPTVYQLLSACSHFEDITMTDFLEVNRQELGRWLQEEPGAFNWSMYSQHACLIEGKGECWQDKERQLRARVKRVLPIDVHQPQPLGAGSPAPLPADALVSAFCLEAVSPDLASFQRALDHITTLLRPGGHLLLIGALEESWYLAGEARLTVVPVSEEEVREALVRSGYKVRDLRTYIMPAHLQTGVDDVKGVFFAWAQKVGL
# [17] = qHTS for differential inhibitors of proliferation of Plasmodium falciparum line GB4 (AID 1816); conditions: Potency: Plasmodium falciparum GB4 proliferation inhibition;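 further: parasite growth measured after 72 h incubation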
# [18] = qHTS for differential inhibitors of proliferation of Plasmodium falciparum line 3D7 (AID 1876);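 further: parasite growth measured after three days of culture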
# [19] = qHTS for differential inhibitors of proliferation of Plasmodium falciparum line D10 (AID 1877);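 further: parasites grown with compound for 72 h before DNA staining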
# [20] = qHTS for differential inhibitors of proliferation of Plasmodium falciparum line HB3 (AID 1886); conditions: Potency: Plasmodium falciparum HB3 proliferation inhibition;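 further: parasites grown with compound for 72 h before SYBR Green readout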
# [21] = target: Ferritin light chain (Equus caballus) (UniProt P02791); assay: qHTS Validation Assay for Identification of Novel General Anesthetics (AID 2323)
# Sequence of Ferritin light chain (Equus caballus) (P02791 2-175 limits assumed): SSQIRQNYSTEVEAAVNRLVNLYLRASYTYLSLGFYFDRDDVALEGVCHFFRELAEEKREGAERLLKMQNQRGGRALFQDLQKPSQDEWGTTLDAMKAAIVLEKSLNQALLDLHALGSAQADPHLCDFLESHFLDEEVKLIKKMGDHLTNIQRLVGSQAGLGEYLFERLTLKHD
# Outline: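 Fluorescence at 535 nm (excitation 380 nm) reported loss of 1-AMA binding to horse-spleen apoferritin (10 uM) in PBS with 50% saturated 1-aminoanthracene, after 10 min room-temperature incubation with compound; values from Hill fits of normalized response.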
# [22] = Quantitative high throughput screen for delayed death inhibitors of the malarial parasite plastid, 96 hour incubation (AID 488745); further: nearly all actives have a fitted effect of over 70% in size
# Outline: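 Decreased firefly luciferase luminescence indicates inhibited growth of reporter-integrated P. falciparum after two generations (96 h, 37 C, 5% CO2). Infected erythrocytes at 0.1% parasitemia, 2% hematocrit, in Albumax-supplemented RPMI 1640.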
structure (smiles),measurement,setting,value
C#C[C@]1(O)CC[C@H]2C3CCC4=Cc5oncc5CC4(C)C3CCC21C (stereo partly drawn),Potency,[1],inactive
same,outcome,[2],inactive
same,Potency,[3],8.91 µM (active)
same,Potency,[4],inactive
same,Potency,[5],8.91 µM (active)
same,outcome,[6],inactive
same,Potency,[7],inactive
same,Potency,[8],inactive
same,outcome,[9],inactive
same,outcome,[10],inactive
same,activation,[11],1.44% (inactive)
same,outcome,[12],inactive
Oc1ccc(NCCN2CCCC2)cc1,activity,[13],-10.9%
same,"activity change, negative = inhibition",[14],-14.6% [at 114 µM]
same,activity,[15],-12.3%
same,activity,[16],-7.62%
CCCC1c2cccn2CCN1C(=O)Nc1cc(Cl)ccc1C (stereo not drawn),activity,[13],1.08%
same,Potency,[14],inactive
same,activity,[15],-4.96%
same,activity,[16],-0.621%
COc1ccnc(-c2nnc3ccc(Nc4cc(OC)c(OC)c(OC)c4)nn23)c1,activity,[13],-13.7%
same,"activity change, negative = inhibition",[14],-8.44% [at 85.7 µM]
same,activity,[15],-18%
same,activity,[16],-25.6%
COc1ccc(C(=O)N(Cc2ccco2)S(=O)(=O)c2ccc3c(c2)n(C)c(=O)n3C)cc1,activity,[13],-5.23%
same,"activity change, negative = inhibition",[14],-1.3%
same,activity,[15],-20%
same,activity,[16],-5.7%
CC[C@H](C)C(=O)O[C@H]1CCC=C2C=C[C@H](C)[C@H](CC[C@@H]3C[C@H](O)CC(=O)O3)C21 (stereo partly drawn),Potency,[1],inactive
same,outcome,[2],inactive
same,Potency,[17],inactive
same,Potency,[18],inactive
same,Potency,[19],inactive
same,Potency,[4],inactive
same,Potency,[20],inactive
same,outcome,[21],inactive
same,outcome,[6],inactive
same,Potency,[22],inactive
same,Potency,[7],inactive
same,Potency,[8],inactive
same,outcome,[10],inactive
same,activation,[11],-5% (inactive)
same,outcome,[12],inactive

# — PubChem BioAssay (NCATS)
